The record followed here is PubChem BioAssay (NCATS).

The target in assay [1] is Cellular tumor antigen p53 (Homo sapiens) (UniProt P04637). Put plainly: Primary qHTS for small molecule compounds that upregulate eGFP-tagged delta133p53alpha (in N-terminal) cells. (AID 2060322). Further: nearly all actives have a fitted effect of over 75% in size. Further: potency means the concentration at half of the fitted maximal effect.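 On activation: series mostly up to about 56 µM; 0% = DMSO vehicle and 100% = reference activator.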 The settings on record: NCI-H358 eGFP-delta133p53alpha fluorescence, 24 h; activation: active compounds read high. Put shortly:
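NCI-H358 cells pre-induced 24 h with 10 ng/ml doxycycline to express N-terminal eGFP-delta133p53alpha, then dosed 24 h at 37C without doxycycline; fixed, Hoechst-stained, GFP intensity by laser scanning cytometry, normalized to DMSO (0%) and 57.5 uM 5-azacytidine (100%).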
A general note: Quantitative high-throughput screening tests each substance at several concentrations.

The target of assay [2] is Aldehyde dehydrogenase, mitochondrial (Homo sapiens) (UniProt P05091). Description: qHTS for Inhibitors of the Aldehyde Dehydrogenase Family (ALDH2) Primary screen (AID 2061308).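 Further: plate controls were vehicle for no effect and reference inhibitor for full effect; nearly all actives have a fitted effect of over 55% in size.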
Assay [3] deals with Retinaldehyde dehydrogenase 3 (Homo sapiens) (UniProt P47895). Put plainly: qHTS for Inhibitors of the Aldehyde Dehydrogenase Family (ALDH1A3) Validation screen (AID 2061312). Further: on the % scale 0 is the no-effect control and ±100 the full control effect; nearly all actives have a fitted effect of over 45% in size.
The target is the same in assay [4]. Description: qHTS for Inhibitors of the Aldehyde Dehydrogenase Family (ALDH1A3) Primary screen (AID 2061315).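 Further: plate controls were DMSO vehicle for no effect and reference inhibitor for full effect.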
Assay [5] can be described thus: BET inhibitor-based combinations targeting novel dependencies in MECOM-rearranged (r) AML: MV-4-11 cell line (AID 2202233). Further: potency means the concentration at half of the fitted maximal effect; nearly all actives have a fitted effect of over 45% in size. An outline of the steps: (§1)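 Seeding density was 500 cells/well, and drug exposure lasted 48 hr under standard culture conditions. Read-out used CellTiter-Glo reagent with a 15 min room-temperature incubation before luminescence measurement; AUC and Z-AUC summarize the normalized responses.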

The nature of assay [6]: BET inhibitor-based combinations targeting novel dependencies in MECOM-rearranged (r) AML: UCSD-AML1 cell line (AID 2202235). Further: nearly all actives have a fitted effect of over 40% in size. Further: potency means the concentration at half of the fitted maximal effect. An outline of the steps: as §1
A short description of assay [7]: BET inhibitor-based combinations targeting novel dependencies in MECOM-rearranged (r) AML: AML-194 cell line (AID 2202237; further: nearly all actives have a fitted effect of over 40% in size; further: potency means the concentration at half of the fitted maximal effect). Put shortly: (§2)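 Readout: CellTiter-Glo luminescence. Exposure: 48 h, 11 concentrations, 500 cells/well. Metric: AUC and within-line Z-AUC after DMSO/empty-well normalization.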
A short description of assay [8]: BET inhibitor-based combinations targeting novel dependencies in MECOM-rearranged (r) AML: AML-191 cell line (AID 2202236; further: nearly all actives have a fitted effect of over 35% in size; further: potency means the concentration at half of the fitted maximal effect). Put shortly:
as §2

The nature of assay [9]: BET inhibitor-based combinations targeting novel dependencies in MECOM-rearranged (r) AML: HNT-34 cell line (AID 2202234). Further: nearly all actives have a fitted effect of over 35% in size. Further: potency means the concentration at half of the fitted maximal effect. An outline of the steps:
as §1

Assay [10] is described as follows: BET inhibitor-based combinations targeting novel dependencies in MECOM-rearranged (r) AML: SET-2 cell line (AID 2202231). Further: potency means the concentration at half of the fitted maximal effect; nearly all actives have a fitted effect of over 35% in size. The settings on record: SET-2 AML cells viability, CellTiter-Glo luminescence, 48 h; viability: active compounds read low, concentration not given here. An outline of the steps: as §2
A general note: ATP-based viability assays read luminescence as a measure of living cells.

A short description of assay [11]: BET inhibitor-based combinations targeting novel dependencies in MECOM-rearranged (r) AML: OCI-AML3 cell line (AID 2202232). Further: potency means the concentration at half of the fitted maximal effect; nearly all actives have a fitted effect of over 35% in size. Conditions: Potency: OCI-AML3 viability. An outline of the steps:
as §2

“And” between values parts separate entries of the source, which are not always exact repeats. Equal entries are not always repeated. Inconclusive results are not listed. The source made the active and inactive calls. The call rests on the fitted dose curve; in most records, active means well fitted curve in the direction sought with a large enough effect; inconclusive means small, poorly fitted or top-dose-only effect, or another doubt; inactive means no such curve, though single readings can be large; an effect the other way counts as inactive or inconclusive.

Cellular tumor antigen p53 (Homo sapiens), sequence (P04637 whole entry, looked up): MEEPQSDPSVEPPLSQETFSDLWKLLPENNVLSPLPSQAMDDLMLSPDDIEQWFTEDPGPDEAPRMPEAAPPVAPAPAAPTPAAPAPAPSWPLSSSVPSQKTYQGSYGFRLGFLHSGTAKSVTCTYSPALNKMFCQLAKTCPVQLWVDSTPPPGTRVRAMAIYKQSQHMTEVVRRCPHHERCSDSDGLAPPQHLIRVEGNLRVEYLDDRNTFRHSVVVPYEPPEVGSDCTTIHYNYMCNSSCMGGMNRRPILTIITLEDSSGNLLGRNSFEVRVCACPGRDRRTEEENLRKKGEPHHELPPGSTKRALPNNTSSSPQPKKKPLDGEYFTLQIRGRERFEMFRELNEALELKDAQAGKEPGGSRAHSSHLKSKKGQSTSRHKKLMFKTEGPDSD

Turning to `O=C(Nc1cccc(Br)c1)c1cccc(S(=O)(=O)N2CCCCCC2)c1`, the activation in assay [1] was 41.1% (inactive) and -27.9% (inactive). Also, the Potency entry in assay [2], in assay [3], in assay [4] and in assay [6] was “inactive” each time. The Potency in [5] is 16600 nM (active).
With `Cc1nc2c([nH]1)CCN(C(=O)c1ccc(NC(=O)c3ccccc3-c3ccccc3)cc1)c1ccccc1-2`, the activation in assay [1] is -5.73% (inactive) and -5.25% (inactive). Further, the Potency result in [2], in assay [3], in [4], in assay [6] and in assay [7] was “inactive” each time. For the same compound, the Potency in [5] was 20900 nM (active).
In the case of `CCNC1(C(N)=O)CCN(c2ncnc3c2nc(-c2ccccc2Cl)n3-c2ccc(Cl)cc2)CC1`, in assay [1], the activation is 0.477% (inactive). For the same compound, the Potency result in assay [2], in assay [3], in [4] and in assay [6] was “inactive” in each case.
Turning to `CC(C)N(CCCNC(=O)Nc1ccc(C(C)(C)C)cc1)C[C@H]1O[C@@H](n2ccc3c(N)ncnc32)[C@H](O)[C@@H]1O`, in [1], the activation was -20% (inactive) and -29.1% (inactive). The Potency entry in assay [2], in assay [3], in [4], in assay [8] and in assay [7] was “inactive” in each case.
Regarding `CC(C)c1cc(-c2n[nH]c(=O)n2-c2ccc3c(ccn3C)c2)c(O)cc1O`, in [1], the activation was -0.957% (inactive) and -3.82% (inactive). Further, the Potency result in assay [2], in [3] and in assay [4] was “inactive” in each case. The Potency was 23.5 nM (active) in [5] and 46.8 nM (active) in [6].
Regarding `c1ccc(CNc2nc(N3CCOc4ccccc43)nc3c2CCCC3)cc1`, the activation in assay [1] was -5.48% (inactive) and -6.21% (inactive). Further, the Potency entry in assay [2], in assay [3], in assay [4], in [6] and in [7] was “inactive” in each case.
For `COc1ccc2c(Oc3ccc(NC(=O)c4c(C)n(CC(C)(C)O)n(-c5ccccc5)c4=O)nc3)ccnc2c1`, the activation in assay [1] is 16.6% (inactive) and 11.9% (inactive). The Potency entry in assay [2], in [3] and in [4] was “inactive” in each case. Further, the Potency was 372 nM (active) in assay [5] and 3320 nM (active) in [9].
For `Cc1cnc(Nc2cccc(CN3CCOCC3)c2)nc1Nc1cccc(S(=O)(=O)NC(C)(C)C)c1`, the activation in assay [1] was 11% (inactive). Further, the Potency entry in assay [2], in [3] and in assay [4] was “inactive” in each case. The Potency in assay [5] is 332 nM (active); in [9], 1660 nM (active); in assay [8] it was 1660 nM (active); in [7] it was 1320 nM (active).
With `CNCc1ccc(-c2[nH]c3cc(F)cc4c3c2CCNC4=O)cc1`, the activation in [1] is 35.7% (inactive). The Potency entry in [2] and in assay [3] was “inactive” each time. In addition, in assay [5], the Potency was 11800 nM (active).
Take `COC1CCN(C(=O)c2cc(Cc3n[nH]c(=O)c4ccccc34)ccc2F)CC1`: in [1], the activation is 4.47% (inactive). Also, the Potency entry in assay [2], in [3] and in [4] was “inactive” throughout. Further, the Potency in assay [5] was 16600 nM (active); in assay [8] it was 18600 nM (active).
Take `CC#C[C@@H](CC(=O)O)c1ccc(OCc2cccc(-c3ccc(C(F)(F)F)cc3)c2)cc1`: the activation in assay [1] is -17.2% (inactive). For the same compound, the Potency result in [2], in assay [3], in [4], in assay [9] and in assay [6] was “inactive” throughout.
With `C[C@@H](NC(=O)c1ncnc(N)c1Cl)c1ncc(C(=O)Nc2cc(C(F)(F)F)c(Cl)cn2)s1`, in assay [1], the activation is 19.6% (inactive). Also, the Potency result in assay [2], in assay [3] and in [4] was “inactive” throughout. For the same compound, the Potency in [6] is 8330 nM (active).
Turning to `COc1cc(OC)c2c(=O)[nH]c(-c3cc(C)c(OCCO)c(C)c3)nc2c1`, the activation in [1] was -0.477% (inactive). Moreover, the Potency entry in [2], in assay [3] and in assay [4] was “inactive” throughout. Also, the Potency in assay [5] is 16600 nM (active); in [8], 16600 nM (active); in assay [7], 20900 nM (active).
As for `O=C1NC(=O)C(c2cnc3ccccn23)=C1c1cn2c3c(cccc13)CN(C(=O)N1CCOCC1)CC2`, the Potency in assay [10] is 118 nM (active); in [11] it was 3320 nM (active); in [5], 93.4 nM (active); in assay [9], 118 nM (active); in assay [6], 1050 nM (active); in [8], 525 nM (active). Moreover, the Potency in assay [7] is 2350 nM (active).
As for `CC1(C)CC[C@]2(C(=O)O[C@@H]3O[C@H](CO[C@@H]4O[C@H](CO)[C@@H](O)[C@H](O)[C@H]4O[C@@H]4O[C@H](CO)[C@@H](O)[C@H](O)[C@H]4O)[C@@H](O)[C@H](O[C@@H]4O[C@H](CO)[C@@H](O)[C@H](O)[C@H]4O)[C@H]3O)CC[C@]3(C)C(=CCC4[C@@]5(C)CC[C@@H](O)[C@@](C)(C(=O)O[C@@H]6O[C@H](CO)[C@@H](O)[C@H](O)[C@H]6O)C5CC[C@]43C)[C@@H]2C1` (some centres not stated), the activation in assay [1] was -7.63% (inactive). Further, the activity change, negative = inhibition in [2] is 5.56% [at 11.2 µM] (inactive); in assay [4], 9.33% [at 11.2 µM] (inactive).
As to `COc1cc(-c2cc(-c3cccc(O)c3)cnc2N)cc(OC)c1OC`, in [1], the Potency is 16900 nM (active). Besides, the Potency entry in [2] and in assay [4] was “inactive” throughout.
As to `C=C[C@H]1[C@H](O[C@@H]2O[C@H](CO)[C@@H](O)[C@H](O)[C@H]2O)OC=C2C(=O)OCC[C@]21O`, the activation in assay [1] is -8.04% (inactive). The Potency result in assay [2] and in assay [4] was “inactive” throughout.
As to `Cc1cc2c(F)c(Oc3ncnn4cc(OCC(C)O)c(C)c34)ccc2[nH]1` (configuration not stated), the activation in assay [1] was -26.8% (inactive). The Potency result in [2] and in [4] was “inactive” throughout.
In the case of `COC(=O)C[C@H]1[C@]2(C)C3=C(C)[C@H](c4ccoc4)C[C@H]3O[C@@H]2[C@H](O)C2[C@](C)(C(=O)OC)C=CC(=O)[C@@]21C` (some centres not stated), the activation in assay [1] is 2.29% (inactive). Also, the Potency result in assay [2] and in assay [4] was “inactive” throughout.
As to `C=C(C(=O)O)C1CCC(C)C2CCC(=O)OC2(C)C1` (configuration not stated), the activation in [1] is 18.8% (inactive). Moreover, the Potency entry in assay [2] and in assay [4] was “inactive” throughout.
On to `C/C=C/C=C/[C@@H]1O[C@](O)([C@H](CC)C(=O)NC/C=C/C=C(\C)[C@@H](OC)[C@@H](C)C2OC(/C=C/C=C/C=C(\C)C(=O)c3c(O)cc[nH]c3=O)[C@H](O)[C@@H]2O)[C@H](O)[C@H](O)C1(C)C` (some centres not stated), for which, in assay [1], the activation was -1.79% (inactive). Moreover, the Potency entry in assay [2] and in assay [4] was “inactive” throughout.
For `CC1OC(OC2CCC3(C)C(CCC4(C)C3CC=C3C5CC(C)(C)CCC5(C(=O)OC5OC(CO)C(O)C(O)C5O)CCC34C(=O)O)C2(C)C)C(O)C(O)C1O` (configuration not stated), in [1], the activation was 0.763% (inactive). Also, the Potency entry in [2] and in assay [4] was “inactive” in each case.
`C/C=C/C1=CC2=CC(=O)C(C)(O)C(OC(=O)c3c(C)cc(O)cc3O)C2CO1` (configuration not stated): the activation in assay [1] was -12.2% (inactive). Also, the Potency result in assay [2] and in assay [4] was “inactive” throughout.
